Data: PubChem BioAssay (NCI)
Compounds without any hit were thinned out: in the full panel of roughly 83,000, 20% have a hit.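 Single-dose data. Exposure time 48 hours. Values below 10 considered active.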 Unmarked numbers belong to inactive results. Active and inactive are the calls of the source.

Experiments:
Test in all cases: NCI-60 one-dose screen, 48 h (100 = growth as untreated, 0 = no growth, -100 = all killed)
Settings in all cases: 10 µM unless noted
T-47D breast = tested on: T-47D breast
BT-549 breast = tested on: BT-549 breast
MDA-MB-435 melanoma = tested on: MDA-MB-435 melanoma
SW-620 colon = tested on: SW-620 colon
MCF7 breast = tested on: MCF7 breast
HCT-116 colon = tested on: HCT-116 colon
HCC-2998 colon = tested on: HCC-2998 colon
KM12 colon = tested on: KM12 colon

| Compound | growth (T-47D breast) | growth (BT-549 breast) | growth (MDA-MB-435 melanoma) | growth (SW-620 colon) | growth (MCF7 breast) | growth (HCT-116 colon) | growth (HCC-2998 colon) | growth (KM12 colon) |
| --- | --- | --- | --- | --- | --- | --- | --- | --- |
| COC(=O)/C(CCC=C(C)C)=C1\[C@@H](OC(C)=O)C[C@@]2(C)[C@H]1C/C(=N/O)[C@H]1[C@@]3(C)CC/C(=N\O)[C@@H](C)[C@@H]3CC[C@@]12C | 82.9% | 95.5% | 98.6% | 106% | 55.1% | 101% | 110% | 103% |
| C=C1C(=O)O[C@@H]2C3C(=C(C)CC[C@@H]12)CC1O[C@]13C (stereo not given in full) | 56.8% [6.75 µM] | 76.3% [6.75 µM] | 75.5% [6.75 µM] | 71.8% [6.75 µM] | 44.2% [6.75 µM] | 46.1% [6.75 µM] | 108% [6.75 µM] | 102% [6.75 µM] |
| C=C(C)[C@@H]1CC[C@]2(C(=O)N3CCNCC3)CC[C@]3(C)[C@H](CC[C@@H]4[C@@](C)(CCC(=O)N5CCNCC5)[C@H](C(=C)C)CC[C@]43C)[C@@H]12 | 103% | 88.5% | 74% | -14.4% (active) | 26.4% | -56.1% (active) | 81% | 51.2% |
| Cc1ccc(S(=O)(=O)OCC#CCOS(=O)(=O)c2ccc(C)cc2)cc1 | -22.9% (active) | 54.9% | 49.3% | 51.2% | 31% | 24.7% | 81.6% | 60.9% |
| CCOC(=O)C1=C(c2ccccc2)N=C2N(c3ccccc3)N=C(C(C)=O)N2C1c1ccc(F)cc1 (stereo not given) | 98.8% | 101% | 102% | 99.9% | 95.1% | 97.8% | 115% | 97.6% |
| N#Cc1ccc(O)c(C2=NCC(c3ccc(-c4ccccc4)cc3)O2)c1 (stereo not given) | -1.94% (active) | 16.3% | 26.8% | 23.9% | 10.3% | 9.12% (active) | 34.8% | 16.6% |
| COc1ccc2c(c1)CC[C@@H]1[C@@H]2CC[C@]2(C)c3c(cc(C#N)c4c3sc3ccccc34)C[C@@H]12 | 102% | 114% | 105% | 99.5% | 106% | 108% | 92.7% | 109% |
| Cc1ccc(OCCOCCOCCOCCOCCOc2ccc(C)n(O)c2=S)c(=S)n1O | 15.1% | 26% | 32.6% | 27.9% | 11.5% | 18% | -7.72% (active) | 23% |
| Cc1ccc(NC(=O)c2sc3nc(C)c(C(O)c4ccccc4)cc3c2N)cc1 (stereo not given) | 42.3% | 61.6% | -13.1% (active) | 23.1% | 19.2% | 13.7% | 12.1% | 16.8% |
| COc1ccc(-c2cc(-c3cn(-c4cccc(Cl)c4)nc3-c3ccc(OC)cc3)on2)cc1 | 95% | 121% | 110% | 106% | 86.6% | 101% | 101% | 92.5% |
| Cn1cc(-c2nc3c(F)cc4[nH]ncc4c3c3c2CCCC3)c(C(F)(F)F)n1 | 39.9% | 4.21% (active) | 14% | 18.6% | 24.6% | 15.1% | 65.3% | 24.2% |
| COc1ccc2c(O)c(/C=C3\N=Nc4ncccc43)oc2c1C[C@@H]1CCNC[C@H]1F | 29.7% | -43.2% (active) | -9.87% (active) | -6.3% (active) | -14.5% (active) | -59.6% (active) | -21.5% (active) | -48.7% (active) |
| COC1C(O)CC(OC2CC(OC3CC(O[C@@H]4C(=O)c5c(cc6cc(OC7CC(OC8CC(O)C(O)C(C)O8)C(O)C(C)O7)c(C)c(O)c6c5O)CC4[C@H](OC)C(=O)O)OC(C)C3O)OC(C)C2O)OC1C (stereo not given in full) | 25.5% | 21.4% | 28.8% | 32% | 10.1% | 15.4% | 38.6% | 22.9% |
| CC(C)(C)OC(=O)CN1CCc2c(sc3ncnc(N4CCN(c5ccc(F)cc5)CC4)c23)C1 | 63.9% | 76.1% | 93.3% | 77.7% | 90.6% | 87.3% | 100% | 83% |
| O=C(CN1C(=O)S/C(=C\C(Cl)=C\c2ccccc2)C1=O)NC1CCS(=O)(=O)C1 (stereo not given) | 15.7% | 76.5% | 66.2% | 22.6% | 13.7% | 5.67% (active) | 103% | 65.4% |
| O=C(OCc1ccc2c(Cl)cc(Cl)c(O)c2n1)N1CCN(C(=O)c2cc3ccccc3[nH]2)CC1 | 23.5% | 50.6% | 39.1% | 25.8% | 25.3% | 20.3% | 55% | 20.7% |
| Nc1nc2ccccc2c2c(=O)c3cc(Cl)ccc3sc12 | 45.3% | 105% | 101% | 117% | 27.2% | 88.7% | 97.5% | 12.9% |
| COc1ccc(C=Nc2c(C(=O)Nc3cccc(Cl)c3C)sc3nc(C)c(C(=O)/C=C/c4ccc(OC)cc4)cc23)cc1 | 24.3% | 40% | -65.8% (active) | 12.4% | 11.8% | 23% | 57.6% | 12.4% |
| Cc1cc(O)cc(-c2nn(C)cc2-c2cc(N3CCOCC3)nc(-c3cccnc3)n2)c1 | 28.8% | 36.3% | 3.68% (active) | 38.4% | 14.9% | 17.3% | 63% | 28.9% |
| Fc1cccc(-c2nc(-c3c[nH]c4ncccc34)cs2)c1 | 40.5% [100 µM] | 65.6% [100 µM] | 50.4% [100 µM] | 56% [100 µM] | 44.6% [100 µM] | 33.8% [100 µM] | 89% [100 µM] | 56.6% [100 µM] |
| COCCOC(C)C(/C=N/NC(N)=S)=N/NC(N)=S (stereo not given) | 28.7% | 90.1% | 87.4% | 61.7% | 19.2% | 6.21% (active) | 94.2% | 92.2% |
| CCCCC#Cc1c(I)n(C2OC(CO[Si](C)(C)C(C)(C)C)C3OC(C)(C)OC32)c(=O)n(C(=O)c2ccccc2)c1=O (stereo not given) | -10.1% (active) | 27.5% | 44.8% | -49.2% (active) | 28.9% | 14.7% | -9.34% (active) | 71.7% |
| Cc1cc(=O)oc2cc(Oc3nc(Br)cn4c(Br)cnc34)ccc12 | 53.7% | 92.2% | 87.2% | 116% | 22.2% | 55.5% | 105% | 78.9% |
| C=CCN=c1sc(-c2ccc3ccccc3c2)cn1NC(=O)c1cc2ccc1CCc1ccc(cc1)CC2 | 20.8% | 53.9% | 67.5% | 72.9% | 35.9% | 27.1% | 89.1% | 56.6% |
| CCN(CC)CCCNc1cc(OC)c(OC)c2cccnc12 | 33.8% | 81.2% | 42.3% | 58.4% | 31.4% | 9.79% (active) | 76.1% | 84.1% |
| CCOC(=O)C1=C(CCl)N(C)C(=O)NC1c1ccc2c(c1)OCO2 (stereo not given) | 35.6% | 37.8% | 26.6% | 8.16% (active) | 51.8% | 19.1% | 94.6% | 73.1% |
| CCOC(=O)C/C(=N\Nc1cc(=O)[nH]c2ccc(C)cc12)C(=O)OCC | 107% | 108% | 98.6% | 94.8% | 94.8% | 99.7% | 102% | 100% |
| O=C1C(Cl)=C(Nc2ccccc2)C(=O)c2ccccc21 | -2.5% (active) | -94.7% (active) | -97.7% (active) | -72% (active) | -58% (active) | -96.2% (active) | -15.6% (active) | 46.9% |
| CN1CCN(Cc2ccc(NC(=O)c3cncc(C#Cc4cnc(N)cc4C#N)c3)cc2C(F)(F)F)CC1 | 24.7% | 37.5% | 2.03% (active) | -2.02% (active) | 18.7% | 1.47% (active) | 22.5% | 5.45% (active) |
| COc1cc(/C=C/c2cn[nH]c2-c2ccc(C)cc2)cc(OC)c1OC | 22.2% | 32.9% | -16.2% (active) | 19.7% | 13.1% | 11.7% | 78.8% | 29.9% |
